Bioassay records from PubChem.
The list is a sample of the results.
aSyn 5UTR act: Activators via SNCA 5'UTR binding, MLPCN; activity score, % (tested at 7.5 µM), hits read low; 300,000 compounds, 7.1% hits; AID 1814, 2009; alpha-synuclein 5'UTR reporter, activators screen; in the data active = activity score below about -60%
* = called active by the depositor.

SMILES	aSyn 5UTR act
COc1ccc(CNC(=O)Nc2cccc(C)c2)cc1	-153*
O=c1c2ccccc2nc2c3ccccc3c(NCCN3CCOCC3)nn12	-345*
Cc1cnc(C(=O)Nc2ccc(N3CCN(C(=O)OC(C)(C)C)CC3)cc2)cn1	-89*
CCCOC1CCCN(C(=O)c2cc(COc3ccc(F)c(F)c3)on2)C1 (stereo not drawn)	-118*
Cc1cc(O)c(C(=O)/C=C/c2ccccc2Br)c(=O)o1	-171*
Cc1cc(=O)oc2cc(OCc3ccccc3)ccc12	-130*
O=c1[nH]c2ccccc2n1CCCSc1cnc2ccccc2n1	-64*
Oc1ccccc1-c1cc(-c2ccccc2)no1	-133*
COc1ccc(COc2ccc3c(C)cc(=O)oc3c2)cc1	-131*
COc1ccc(NC(=S)NC(=O)/C=C/c2cccs2)cc1	-73*
O=C(O)C[C@H](O)C[C@H](O)/C=C/c1c(C2CC2)nc2ccccc2c1-c1ccc(F)cc1	104
CC(/C=C/c1ccccc1F)=N\NC(=O)c1ccccc1	-144*
C=CC[C@]12CC=CC(=O)[C@@]1(O)O[C@H](c1ccc(OC)c(OC)c1)[C@H]2C	-94*
CC(C)(C)C(=O)Nc1nc(-c2ccc3c(c2)OCO3)cs1	-147*
COC(=O)C1=C(Nc2ccccc2NC(=O)c2ccccc2C(=O)O)CSC1	-167*
Cc1ccc2oc(-c3cccc(NC(=O)C4CCCO4)c3)nc2c1 (stereo not drawn)	-181*
C=CCN(c1ccccc1OC)S(=O)(=O)c1ccc(Cl)c(C(=O)Nc2ccc(N3CCOCC3)cc2)c1	89
CCOc1ccc(-c2cn3ccccc3n2)cc1[N+](=O)[O-]	-160*
Cc1nc(NC(=O)c2ccc(F)cc2)sc1C(=O)Nc1ccc2c(c1)CCC2	-99*
O=c1cc(-c2ccccc2)[nH]c2cc(Cl)ccc12	104
O=C(N/N=C/c1ccc(Sc2nc3ccccc3s2)c([N+](=O)[O-])c1)c1ccccn1	-75*
C=CC(C)(C)c1c(O)c(CC=C(C)C)c(O)c2c(=O)c3ccc(O)c(O)c3oc12	73
Fc1ccc(-c2csc(-c3ccccn3)n2)cc1F	-112*
O=C(CSc1nc2ncccc2[nH]1)c1ccc2c(c1)OCO2	-86*
COc1ccc(C(=O)CCNc2ccc(F)cc2)cc1	-114*
SMILES	aSyn 5UTR act
CC(=O)n1c2c(c3ccccc31)OC(N)=C(C#N)C2c1ccc(C(C)C)cc1 (stereo not drawn)	-118*
O=C(Cc1ccc(Br)cc1)N1CCCCCC1	-176*
CCN(CC)S(=O)(=O)c1ccc(N/N=C/c2ccc(O)cc2O)nc1	90
COc1ccc(-c2csc(NC(=O)CSc3nc(SC)ns3)n2)cc1	-102*
CCOC(=O)c1cc2cc3ccccc3cc2[nH]1	-300*
CCC(=O)c1ccc(N2CCN(C(=O)c3cccs3)CC2)c(F)c1	-103*
COc1ccc(NC(=S)Nc2cccc3cnccc23)cc1	-72*
COc1ccccc1NC(=O)C(=O)N/N=C/c1ccc([N+](=O)[O-])s1	-138*
O=C(NN=C1CCCCCC1)c1cccs1	-75*
COc1cc(CNc2ccc3[nH]c(=O)[nH]c3c2)ccc1OCc1ccc(F)cc1	-91*
CCCCC(=O)/C=C/n1c(=S)oc2ccccc21	-151*
ClCc1csc(N/N=C/c2cccs2)n1	-72*
Cc1cc(NC(=O)C(C)C)n(-c2nc3ccccc3s2)n1	-78*
O=C(Nc1ccccn1)c1cc(-c2cccnc2)nc2ccc(Br)cc12	62
COc1ccc2nc(-c3ccccn3)[nH]c2c1	-80*
N/C(=N\OC(=O)c1ccoc1)c1ccc(Br)cc1	-111*
COc1ccc(C(=O)/C=C2\Sc3ccccc3N2C)cc1	-179*
O=C(Nc1ccc([N+](=O)[O-])cc1)Nc1nc(-c2ccc(Cl)s2)cs1	92
O=C(Nc1ccc([N+](=O)[O-])cc1)C(=O)Nc1cccc(C(=O)O)c1	102
CC(C)c1cc(C(=O)Nc2cc(Cl)ccc2O)no1	-290*
CC(C)(C)c1ccc(C(=O)Nc2ccc(F)cc2)s1	-140*
Cc1ccc(OCC(=O)Nc2ccccc2F)cc1	-72*
CCC(Sc1nncn1C)C(=O)Nc1nnc(-c2ccccc2Cl)s1 (stereo not drawn)	-64*
COc1ccc(N2C(=O)c3ccccc3C2O)cc1 (stereo not drawn)	-79*
O=C(/C=C/c1ccc(Cl)cc1Cl)NC(=S)Nc1ccccn1	-224*
SMILES	aSyn 5UTR act
O=C(NNC(=S)Nc1ccccc1)c1ccccc1[N+](=O)[O-]	-77*
Clc1ccc(SCc2cc(-c3ccccc3)on2)cc1	-75*
Cc1nn(-c2ccccc2)c(N)c1N=Nc1ccc2ccccc2c1	-242*
CCCCNC(=O)c1nnn(-c2ccccc2)c1N	-140*
COc1ccc(Nc2nc3ccccc3s2)cc1	-159*
C=CCn1c(-c2ccccc2)c[nH]c1=S	-120*
O=C(CSc1nnnn1-c1ccccc1)NC(=O)Nc1ccc2c(c1)OCCO2	-86*
CC(/C=C/c1ccco1)=N/NC(=O)OC(C)(C)C	-129*
Nc1c(C(=O)O)cnc2c(-c3ccc(Cl)cc3)cnn12	-72*
CCC1CCCCN1CCCNC(=O)c1ccc2nc(N3CCCCC3)sc2c1 (stereo not drawn)	-280*
